# Screening results: PubChem BioAssay, several laboratories
# GalR3 antagonist: human GalR3 antagonism | AID 651719 | 0.44% of 360,000 active | inhibition, % at 3 µM | HEK293 GalR3-CNG cAMP membrane potential fluorescence; galR3 body fused to GalR1 C-terminus | O60755;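 active means inhibition above the screen-wide average plus 3 SD, cut at about 13% in these data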;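 further: forskolin and galanin both at EC90 stimulate the cells; cAMP rise reported by CNG channel membrane potential dye signal; 0% = forskolin plus galanin with DMSO and 100% = forskolin alone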
# Gli-Sufu antag: Gli-Sufu pathway antagonism; Sufu-KO-LIGHT fibroblasts, Gli luciferase reporter luminescence; inhibition, % at 5 µM; 0.74% of 340,000 active; AID 588413;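 active means inhibition above about 55%, limit read from the data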;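 further: 0% = DMSO-treated cells and 100% = wells with medium but no cells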
# COUP-TFII inh: blocks human COUP-TFII nuclear receptor. HEK293T NGFI-A luciferase reporter, luminescence. inhibition, % at 8.6 µM. 0.7% of 370,000 active;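 active means inhibition above a per-plate cutoff, mean inhibition of test wells between control levels plus 3 SD, cut at about 38% in these data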;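 further: cells cotransfected with COUP-TFII expression vector driving the NGFI-A reporter; 0% = median of COUP-TF2 test wells and 100% = reporter-only cells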
# Target sequence (P24468 whole entry, looked up): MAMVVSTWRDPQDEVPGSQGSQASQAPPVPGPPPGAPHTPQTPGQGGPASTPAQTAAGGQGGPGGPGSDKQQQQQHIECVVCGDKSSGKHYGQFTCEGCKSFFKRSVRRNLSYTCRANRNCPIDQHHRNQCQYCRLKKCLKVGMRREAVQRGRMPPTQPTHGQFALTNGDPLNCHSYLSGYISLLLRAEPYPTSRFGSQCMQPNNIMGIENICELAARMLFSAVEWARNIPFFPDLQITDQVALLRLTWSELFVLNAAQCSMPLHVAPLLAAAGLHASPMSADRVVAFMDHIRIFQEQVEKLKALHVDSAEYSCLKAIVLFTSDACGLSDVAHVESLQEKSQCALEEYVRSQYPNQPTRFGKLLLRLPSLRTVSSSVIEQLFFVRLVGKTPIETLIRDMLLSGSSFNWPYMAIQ
# Jurkat NFkB inh: lowers PMA/ionomycin-induced NF-kB signal in Jurkat cells; AID 435003; 0.53% of 330,000 active; inhibition, % at 4 µM; PMA/ionomycin-induced NF-kB luciferase reporter, luminescence; in the data active means inhibition above about 50%
# 697 NFkB inh: inhibitors of the PMA/ionomycin-induced NF-kB reporter in 697 B cells. 697 B-cell NF-kB luciferase reporter, 16 h. inhibition, % at 4 µM. 0.33% of 330,000 active. AID 435022; in the data active means inhibition above about 35%
# Gli-Sufu confirm: Gli-SUFU antagonism confirmation, single concentration. shares compounds with Gli-Sufu antag. Sufu-KO-LIGHT cells, Gli luciferase reporter, luminescence. inhibition, % at 5 µM. 40% of 2,500 active;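 active means mean inhibition at 5 µM reaching about 45%, limit read from the data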;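 further: plate controls were DMSO-treated cells for no effect and wells lacking cells for full effect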
# SufuKO cytotox: cytotoxicity counter-screen for Gli-SUFU antagonists. 32% of 2,500 active. cytotoxicity, % at 5 µM. shares compounds with Gli-Sufu antag. Sufu-KO-LIGHT cells cytotoxicity, ATP luminescence. AID 651994;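 active means mean cytotoxicity at 5 µM above about 25%, limit read from the data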;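 further: cells exposed to compound overnight for roughly 16 to 18 hours; plate controls were DMSO wells with cells for no effect and medium without cells for full effect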
# Wnt3a counter: inhibits Wnt3a reporter, counter-screen for Gli-SUFU antagonists; inhibition, % at 6.25 µM; AID 651995; shares compounds with Gli-Sufu antag; Wnt-LIGHT cells, Wnt3a-driven luciferase reporter, luminescence; 20% of 2,500 active;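 active means mean inhibition above about 25%, limit read from the data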
# GalR3 conf: GalR3 (human) antagonism, confirmation; inhibition, % at 3 µM; HEK293 GalR3 CNG cAMP biosensor, membrane potential fluorescence; galR3 fused to GalR1 carboxy tail; challenged with forskolin and galanin at EC90; AID 652245; shares compounds with GalR3 antagonist; 59% of 1,600 active;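 active means inhibition above the primary screen's cutoff, the mean inhibition of all screened compounds plus 3 SD, cut at about 13% in these data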;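 further: 0% = forskolin plus galanin and 100% = forskolin alone with DMSO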
# CNG parental: acts as nonspecific agonist in parental HEK-CNG cells; shares compounds with GalR3 antagonist; HEK293-CNG parental cells, cAMP membrane potential fluorescence; normalised: DMSO wells 0%, forskolin wells 100%; activation, % at 3 µM; 10% of 1,600 active; AID 652268; in the data active means activation above about 1.3%
# Gal4-VP16 ctr: VP16 inhibition counter-screen for COUP-TFII | shares compounds with COUP-TFII inh | HEK293 Gal4-VP16 luciferase reporter, luminescence | inhibition, % at 8.5 µM | 25% of 2,500 active; in the data active means inhibition above about 13%
# COUP-TFII conf: confirmation of human COUP-TFII (NR2F2) inhibitors; shares compounds with COUP-TFII inh; HEK293 NGFI-A luciferase reporter, luminescence; inhibition, % at 8.5 µM; 45% of 2,500 active;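 active means mean inhibition over three repeats above a set limit taken from the earlier primary screen, cut at about 38% in these data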;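 further: 100% = cells given the luciferase reporter alone without the COUP-TF2 vector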
# Numbers without * were called inactive; . = no result shown. The list is not random: actives were taken first. Their share in the collection is about 2%.
SMILES,GalR3 antagonist,Gli-Sufu antag,COUP-TFII inh,Jurkat NFkB inh,697 NFkB inh,Gli-Sufu confirm,SufuKO cytotox,Wnt3a counter,Gal4-VP16 ctr,COUP-TFII conf,others
CC1CCCN(CCOc2cccc(Oc3ccccc3)c2)C1 (stereo not given),-3.5,51.0,-12.5,3.2,-7.4,27.4,9.2,-14.4,.,.,
CCCCNC(=O)NCC1CCN(Cc2ccc(OC)cc2)CC1,.,.,-17.0,.,.,.,.,.,.,.,
O=C(OCC12CC3CC(CC(C3)C1)C2)c1ccc(NCc2cc(O)ccc2O)cc1,1.8,78.0*,79.7*,.,.,68.3*,37.6*,65.9*,78.9*,99.4*,
COC(=O)[C@]12C[C@H](CC(=O)NCc3cccc4ccccc34)C(=O)N(CCc3ccc(OC)c(OC)c3)C1=C[C@H](C(C)C)O[C@@H]2C1CC1,.,.,13.9,.,.,.,.,.,.,.,
c1ccc(CC2CCN(c3ncnc4sccc34)CC2)cc1,70.1*,66.3*,54.5*,.,.,69.7*,32.8*,35.3*,-10.3,52.6*,GalR3 conf=87.8*;CNG parental=0.6
COc1ccc(NC(=O)c2cccc(N3C(=O)C4C5C=CC(C6CC56)C4C3=O)c2)c(OC)c1 (stereo not given),-3.5,55.5*,8.7,3.5,-23.7,28.8,-3.4,8.9,.,.,
N#C/C(=C\c1cc2c(cc1Br)OCO2)c1ccc(C(=O)O)cc1,17.2*,-2.5,-11.8,-13.5,-2.3,.,.,.,.,.,GalR3 conf=0.7;CNG parental=1.2*
COc1ccc(CCN(C)C(=O)Cc2ccc(-c3ccccc3)cc2)cc1OC,35.2*,59.6*,48.1*,16.9,-39.8,14.8,6.1,-43.7,3.9,36.9,GalR3 conf=62.8*;CNG parental=-0.3
O=[N+]([O-])c1ccc(-c2ccc(S(=O)(=O)NCCN3CCCC3)cc2)cc1,41.5*,53.8,17.7,34.1,-27.5,29.4,10.0,-28.6,.,.,GalR3 conf=10.4;CNG parental=0.4
Cc1cccc(CCNC(=O)Cn2ncc3c2-c2cc(C)ccc2OC3)c1,.,.,-5.2,.,.,.,.,.,.,.,
COC(=O)[C@]12C[C@H](CC(=O)NCc3ccc(OC)c(OC)c3)C(=O)N(Cc3ccco3)C1=C[C@H](C(C)(C)C)O[C@@H]2C,.,.,-8.0,.,.,.,.,.,.,.,
CCN1CCN(/C=N/c2nc3c(s2)CCCC3)CC1,-9.3,52.7,50.5*,-5.4,-59.0,69.7*,21.9,80.3*,25.1*,55.1*,
COc1ccc(NS(=O)(=O)c2ccc(OC)c(N(C)S(=O)(=O)c3ccc(Cl)cc3)c2)cc1,24.8*,74.2*,57.1*,13.1,-48.0,42.6,39.4*,-34.8,-6.6,21.4,GalR3 conf=61.9*;CNG parental=-0.2
CCn1c(=NC(=O)c2ccc(S(=O)(=O)N3CCOCC3)cc2)sc2cccc(OC)c21,-1.3,52.2,16.8,11.0,-29.5,35.2,20.5,-1.6,.,.,
Cc1ccc(NC(=O)Nc2ccc3c(c2)[C@]2(CC(=O)N(CC(C)C)C2c2ccccc2)C(=O)N3C)cc1Cl (stereo not given in full),.,.,2.8,.,.,.,.,.,.,.,
COc1ccc(NS(=O)(=O)c2ccc(N3CCCCC3)c(N)c2)cc1,82.2*,57.9*,55.9*,41.2,1.2,73.5*,26.9*,16.1,-4.9,42.7*,GalR3 conf=104.8*;CNG parental=-0.6
CCOC(=O)c1cccc(NC(=O)CN(C)S(=O)(=O)c2cc3ccccc3s2)c1,.,.,3.8,.,.,.,.,.,.,.,
